PD-1 reverse act: activators reversing PD-1 mediated T-cell inhibition, primary screen, luminescence, primary human CD4 T cells, PD-L1 beads; activation, % (no concentration beside the values); CellTiter-Glo 96 h; 29,000 tested, under 10 active; call rule not given here;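 also: 0% = median vehicle wells and 100% = positive control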
NOMO-1 viab: NOMO-1 AML cell viability reduction, primary screen, STK33 inhibitor project, CellTiter-Glo luminescence; NOMO-1 AML viability, 72 h; inhibition, % (concentration not given with the values); 37,000 tested, 7.5% active; in the data active = inhibition above about 80%; inconclusive = no clear call, values can overlap the other calls
STK33 inh: STK33 kinase inhibitors, primary screen, biochemical, luminescence, ADP-Glo, MBP substrate. Serine/threonine-protein kinase 33 (Homo sapiens), Q9BYT3. inhibition, % at 12.5 µM. 27,000 tested, 0.44% active; in the data active = inhibition above about 20%; inconclusive = no clear call, values can overlap the other calls
Target sequence (Q9BYT3 whole entry, looked up): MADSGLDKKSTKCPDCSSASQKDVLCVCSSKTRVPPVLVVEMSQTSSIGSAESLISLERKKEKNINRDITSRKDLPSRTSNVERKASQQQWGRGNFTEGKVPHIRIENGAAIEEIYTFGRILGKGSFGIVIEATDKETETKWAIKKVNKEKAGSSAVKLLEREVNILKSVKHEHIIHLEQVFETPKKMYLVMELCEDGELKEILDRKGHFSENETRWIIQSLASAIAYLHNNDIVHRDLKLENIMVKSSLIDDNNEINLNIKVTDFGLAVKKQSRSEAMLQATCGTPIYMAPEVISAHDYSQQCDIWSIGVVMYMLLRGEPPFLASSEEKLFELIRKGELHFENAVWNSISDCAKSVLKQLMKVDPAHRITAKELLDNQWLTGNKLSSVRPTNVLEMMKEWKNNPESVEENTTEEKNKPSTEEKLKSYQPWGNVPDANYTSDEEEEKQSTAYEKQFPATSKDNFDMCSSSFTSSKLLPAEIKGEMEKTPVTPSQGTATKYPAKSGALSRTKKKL
Starred values were filed as active, the others as inactive; ? = inconclusive; / = not tested or not shown. This is one part of a sample in which hits are shown more often than they occur.

SMILES | PD-1 reverse act | NOMO-1 viab | STK33 inh
CC(C)(C)c1cc(C=C(C#N)C#N)cc(C(C)(C)C)c1O | -34.3 | 97.4* | 12.8
FC(F)(F)c1ccc2c(c1)N(CCCN1CCN(CCCl)CC1)c1ccccc1S2 | -7.6 | 98.7* | 5.0
O=c1ccc2c(O)c3ccoc3cc2o1 | / | 19.5 | -1.4
O=C(O)CCCc1ccc(N(CCCl)CCCl)cc1 | / | 110.2* | 0.4
C=C(C)C1Cc2c(ccc3c(=O)c4c(oc23)COc2cc(OC)c(OC)cc2-4)O1 (stereo not given) | / | -8.9 | 0.2
Nc1ccc(CCN2CCN(c3cccc(C(F)(F)F)c3)CC2)cc1 | / | 47.5 | -3.4
COc1ccc(C(=O)O[C@H]2CC[C@@]3(C)[C@@H]4CC[C@H]5[C@]6(O)C[C@H](O)[C@@]7(O)[C@@H](CN8C[C@@H](C)CC[C@H]8[C@@]7(C)O)[C@]6(O)C[C@@]53O[C@]24O)cc1OC | / | -7.1 | -0.4
Cn1c(=O)c2c(ncn2CCCl)n(C)c1=O | / | 9.7 | 4.9
CC(C)c1cc2c(cc1O)[C@@]1(C)C[C@@H](O)CC(C)(C)C1CC2 (stereo not given in full) | -0.6 | 102.8* | -3.0
Cc1ccccc1NC1=NCC(C)(C)S1 | 0.9 | -3.1 | /
COc1ccc2c3c1O[C@H]1[C@@H](O)CC=C4[C@@H](C2)N(C)CC[C@]431 | / | 13.3 | -3.1
Fc1ccc(C(OCCN2CCN(CCCc3ccccc3)CC2)c2ccc(F)cc2)cc1 | / | 102.6* | 1.6
COc1ccc2c(c1)/C(=C/c1cnc[nH]1)C(=O)N2 | 20.4 | 98.2* | 79.1*
C[C@@H]1CN([C@H](C)CO)C(=O)CCCn2nncc2CO[C@H]1CN(C)C(=O)Oc1ccccc1 | / | / | 5.2
C/C=C1/CN2C3Cc4c([nH]c5ccc(O)cc45)C2(O)CC1C3CO (stereo not given) | 1.2 | 19.7 | 3.6
CCCN1CCc2cc(O)cc3c2[C@H]1Cc1ccc(O)c(O)c1-3 | / | 109.1* | 0.7
C[C@@H]1CN([C@H](C)CO)C(=O)CCCn2nncc2CO[C@@H]1CN(C)C(=O)Oc1cccc2ccccc12 | / | / | -2.6
CC1=CC(=O)c2c(O)cccc2C1=O | / | 105.4* | -10.0
O=C1CCCC2C3CC(CN12)[C@@H]1CCCCN1C3 (stereo not given in full) | / | -22.8 | 1.0
CCN1C[C@]2(C)CC[C@H](O)[C@@]34C2[C@H](OC)C([C@@H]13)[C@@]1(O)C[C@H](OC)[C@H]2C[C@@H]4[C@@H]1[C@H]2O | -9.2 | 107.4* | -1.6
CCN1CC2(COC)CCC(O)C34C5CC6C(OC)CC(O)(C5C6O)C(C(OC)C23)C14 (stereo not given) | 0.0 | 0.7 | -0.8
CCOP(=S)(OCC)SCn1c(=O)oc2cc(Cl)ccc21 | / | 25.5 | -2.8
CC(C)(O)c1cc(O)c2c(c1)CCC1C(C)(C(=O)O)CCCC21C (stereo not given) | 0.1 | -6.2 | -5.0
CN1CCc2cc(O)cc3c2[C@H]1Cc1ccc(O)c(O)c1-3 | / | 104.9* | 3.1
C=C1C/C(=C/C)C(=O)O[C@@H]2CCN3CC=C(COC(=O)[C@]1(C)O)[C@H]23 | 3.9 | -4.7 | -1.6
SMILES | PD-1 reverse act | NOMO-1 viab | STK33 inh
C=C1C(=O)O[C@@H]2[C@H]3C(=C)[C@@H](O)C[C@H]3C(=C)C[C@@H](O)[C@@H]12 | -4.7 | 113.2* | ?
Nc1ncnc2nc(SCc3nc4ccc(I)cc4c(=O)n3-c3ccccc3)[nH]c12 | 0.2 | 2.9 | -1.2
Cc1cc(O)cc2oc(=O)c3c(O)cc(O)cc3c12 | -1.6 | 42.2 | 74.1*
C/C=C/[C@@H]1[C@H]2C[C@@H](C)CC[C@@H]2C(C)=C[C@H]1C(=O)c1c(O)c(-c2ccc(O)cc2)c[nH]c1=O | -1.3 | 52.1 | -9.3
C[C@H](CO)N1C[C@H](C)[C@@H](CN(C)C(=O)Oc2cccc3ccccc23)OCc2cnnn2CCCC1=O | / | / | 1.7
O=c1c2ccccc2[nH]c(=S)n1-c1ccc(Cl)c(Cl)c1 | 0.7 | 29.3 | /
CC1(C)C2CC(=O)[C@]3(C)C(CC[C@@]4(C)[C@H](c5ccoc5)OC(=O)[C@H]5O[C@]543)[C@@]2(C)C(=O)C[C@H]1O (stereo not given in full) | / | 17.5 | 0.2
O=C1NC(=O)C(CCc2ccncc2)(CCc2ccncc2)C(=O)N1c1ccccc1F | -1.0 | -6.5 | -1.8
Cn1c2c(c3ccccc31)CCNCC2 | / | -3.6 | -5.0
C=CCN1C(=O)/C(=C/c2cc(C)n(-c3ccccn3)c2C)C(=O)NC1=S | 0.2 | 111.0* | /
COc1ccc2c(c1OC)C(=O)O[C@@H]2[C@@H]1c2cc3c(cc2CCN1C)OCO3 | / | -26.9 | 0.3
O=C(c1ccccc1)N1CC2CC(C1)c1cccc(=O)n1C2 (stereo not given) | -0.5 | 15.7 | /
C=C1CC[C@]2(O)[C@]3(C)C[C@@]4(O)O[C@@]2([C@@H]1O)[C@]1(O)[C@@]3(O)[C@H]([C@H](OO)c2ccc[nH]2)[C@](C)(C(C)C)[C@@]14C | 1.6 | -4.6 | 1.5
C[C@]12C=CC(=O)C=C1CCC1C2CC[C@]2(C)C(=O)CCC12 (stereo not given in full) | / | -17.2 | 1.9
CCc1ccc(CN2CCN(Cc3cccc(OC)c3)CC2)cc1 | 0.0 | 25.9 | /
C[C@H](CO)N1C[C@H](C)[C@H](CN(C)C(=O)Oc2cccc3ccccc23)OCc2cn(nn2)CCCC1=O | / | / | 2.6
CN1C(=O)c2ccccc2NC(=O)[C@]12O[C@@H]2c1ccccc1 | -0.2 | 4.2 | -1.3
CNC(=O)O/N=C/C(C)(C)SC | / | 0.0 | 0.2
C[C@@H]1CN(C2CCC(C#N)(c3ccc(F)cc3)CC2)CC[C@]1(C(=O)O)c1ccccc1 (stereo not given in full) | / | -13.3 | 2.3
CC(C)C12CN3CCN(CC(C3)/C1=N/N)C2 | 7.3 | -9.8 | 1.5
C=CCC1(C(C)CCC)C(=O)NC(=S)NC1=O (stereo not given) | / | 18.5 | 0.9
O=c1c2ccccc2nc(CSc2ccccn2)n1-c1ccccc1Cl | 2.3 | 5.6 | 0.8
CCN(CC)C(=O)N[C@@H]1C[C@@H]2c3cccc4[nH]cc(c34)C[C@H]2N(C)C1 | / | 13.8 | 0.4
CCC(C)[C@H]1O[C@]2(C=C[C@@H]1C)C[C@@H]1C[C@@H](C/C=C(\C)[C@@H](OC3C[C@H](OC)C(O[C@H]4C[C@H](OC)[C@@H](O)[C@H](C)O4)[C@H](C)O3)[C@@H](C)/C=C/C=C3\CO[C@@H]4[C@H](O)C(C)=C[C@@H](C(=O)O1)[C@]34O)O2 (stereo not given in full) | / | 103.6* | 4.5
CCc1nc2ccccc2c(=O)n1-c1ccccc1Cl | 0.5 | 104.4* | /
SMILES | PD-1 reverse act | NOMO-1 viab | STK33 inh
Cc1cc(OCC(=O)N(C)C)c2c3c(c(=O)oc2c1)CCCC3 | -1.2 | -5.6 | /
O=c1c2ccccc2[nH]c(=S)n1-c1cc(C(F)(F)F)cc(C(F)(F)F)c1 | -1.0 | 3.9 | /
CC[C@@H]1/C=C\C=C\C[C@H](C)C(O)[C@](C)(O)C(=O)[C@H](C)C(O)[C@H](C)C(=O)[C@H](C)[C@@H](O)[C@H](C)/C=C/C(=O)O[C@H]2[C@@H](C)[C@@H](CC1)O[C@@]1(CC[C@@H](C)[C@@H](C[C@H](C)O)O1)[C@@H]2C (stereo not given in full) | -15.1 | 123.7* | -1.5
O=C1NC(=O)N(c2ccccc2)C(=O)/C1=C/c1ccco1 | -3.3 | 135.8* | /
CC1=C[C@H]2[C@]3(O)[C@H](C)[C@@H](O)[C@@]4(O)[C@H]([C@@H]3C=C(CO)C[C@]2(O)C1=O)C4(C)C | 1.4 | 1.4 | -2.1
COc1ccc(CC2(CCc3ccncc3)C(=O)NC(=O)N(c3ccc(Cl)cc3)C2=O)cc1OC (stereo not given) | -0.8 | -27.7 | -0.6
CCOC(=O)c1c(C)n(C2CCCCC2)c2ccc(O)cc12 | -0.2 | 25.4 | /
COC(=O)[C@H]1O[C@@H]2C[C@H]3OC(n4cnc5c(N)ncnc54)[C@H](OC)[C@H]3O[C@@]2(O)[C@@H](O)[C@@H]1O (stereo not given in full) | 0.8 | 10.1 | -0.4
O=C1c2ccccc2-c2cccc3cccc1c23 | / | 7.6 | 75.5*
CC(=O)O[C@@H](c1nc2ccccc2c(=O)n1[C@@H]1C[C@@]2(OC1=O)c1ccccc1N1C(=O)[C@H](C)N(O)[C@@H]12)C(C)C | -0.7 | 84.0* | -11.2
